Reference: ChEMBL document CHEMBL4513216, “Probing the Open Global Health Chemical Diversity Library for Multistage-Active Starting Points for Next-Generation Antimalarials” (ACS Infect Dis, 2020)
The whole screen tested about 69,000 compounds, of which about 8,600 (12%) showed an effect of 50% or more. The full list was thinned out, with strong results kept by preference.

Tested on: Plasmodium berghei
Assay: Screen against P. berghei liver stage (PbLuc), transformed with Luciferase, at 10uM
Format: functional, HepG2
Settings: tested at 10 uM

| Structure (SMILES) | INHIBITION [%] |
| --- | --- |
| CCc1cc(N2CCC(NC3CCOCC3)CC2)nc(N(C)C)n1 | 29.1 |
| CCOC(=O)c1cnn(-c2cc(Oc3ccccc3C)ncn2)c1N | -35.9 |
| N#CCCN(CCN1CCOCC1)Cc1ccc(F)c(Br)c1 | 20.4 |
| Cc1cnn(CC2CCCN2C(=O)CCc2c(C)nc(C)[nH]c2=O)c1 (centres undefined) | -37.7 |
| CC(C)C(=O)Nc1ncn(Cc2cccc(Br)c2)n1 | 53.3 |
| Cc1cc(N2CCCC(N(C)C)C2)n2nc(C)cc2n1 (centres undefined) | -1.16 |
| c1coc(CN2CC[C@H]3O[C@@H](COCC4CC4)CC[C@H]32)c1 | 53.9 |
| CCNc1cc2c(nn1)CCN(C(=O)c1ccc(-n3cnnc3)cc1)C2 | 19.6475 |
| COc1ccc(OC)c(C2CCN(C(=O)C3CCC(O)CC3)C2)c1 (centres undefined) | 25.5 |
| NC(=O)NC1CCN(Cc2ccc(Br)c(F)c2)CC1 | 1.45 |
| Cc1nc(C(=O)N2CC[C@@]3(C[C@@H](NS(C)(=O)=O)CCO3)C2)cs1 | 62.5 |
| CN(C)c1nc2c(c(N3CCC4(CC3)CNC(=O)C4)n1)CCCC2 | 84.5 |
| CCc1cc(-c2ccnc3c2ccn3C)nc(N2CCOCC2)n1 | 51.5 |
| O=C(NCC1CCOCC1)[C@@H]1C[C@@H]2[C@@H](CCN2Cc2ccoc2)O1 | 12.5 |
| CCCSc1ncc(-c2nccn2CCO)cn1 | 35.1 |
| Cc1nc(CN2CCC3(CCCN(Cc4ccoc4)C3)C2=O)cs1 (centres undefined) | -5.31 |
| N#Cc1ccc(CN2CCN(c3ccncc3Cl)CC2=O)cc1 | 24.5 |
| NC(=O)CC1CCN(c2cncc(OCc3ccccc3)n2)CC1 | 12.4 |
| NCCC1CN(c2nc(-c3ccccc3)nc3c2CCNC3)CCO1 (centres undefined) | 38.2 |
| COCC(C)(C#N)NC(=O)COc1ccccc1 (centres undefined) | 66.7 |
| Cc1ccc(CN(CCCN2CCOCC2)Cc2[nH]cnc2C)o1 | -18.9 |
| CSc1ccc(C(C(=O)O)N2CCOCC2)cc1 (centres undefined) | 41.2 |
| CCC(CNC(=O)c1cncc(Br)c1)N1CCc2ccccc2C1 (centres undefined) | 66.3 |
| CN1CCC(c2cccc(Cc3ccccc3)n2)CC1 | 82.7 |
| NC(=O)c1cccc(C(=O)N2CCCC(n3ccnc3)C2)c1 (centres undefined) | -31.5 |
| Cc1nc(COC[C@@H]2CC[C@H]3[C@H](CCN3c3ncccn3)O2)cs1 | 46.6 |

| Structure (SMILES) | INHIBITION [%] |
| --- | --- |
| O=C([C@@H]1COC[C@H]2CN(c3ccncn3)C[C@H]21)N1CCCC1 | -10.3 |
| Cc1ccc(CN(CCCn2ccnc2)Cc2cnn(C)c2)s1 | 24.4 |
| CC(=O)NCCC1CCCCN1C(=O)c1cccc(CCC(C)(C)O)c1 (centres undefined) | 19.7 |
| Cc1nc2[nH]cnc(NCCN3CCOCC3)c-2n1 | 36.8 |
| CC(C)N(C)Cc1cnc2n1CCN(Cc1ccsc1)C2 | 21.4 |
| Cn1ncc(N2CCOCC2)c(Cl)c1=O | 8.77 |
| Cc1noc(-c2ccnc(Oc3ccc(CN4CCCC4)cc3F)c2)n1 | 87.4 |
| Cn1cc(N2CC3(CCN(CC4CCOCC4)CC3)OCC2=O)cn1 | -24.5 |
| Cc1nc(-c2ccco2)ccc1C(=O)NCCN1CCN(C)CC1 | 23.5 |
| Cc1csc(NC(=O)C(C)Oc2ccc3c(c2)OCO3)n1 (centres undefined) | 16.2 |
| CCS(=O)(=O)c1ccc2oc([C@H]3CCN(Cc4cccnc4)C3)nc2c1 | 19.8 |
| CC(=O)NC1CCCN(Cc2ccn(C)c(=O)c2)C1 (centres undefined) | -4.4825 |
| CC(O)CNc1nc(-c2cccnc2)nc2c1CCC2 (centres undefined) | -43 |
| c1cnn(CC2CCCCN2c2ncnc3sccc23)c1 (centres undefined) | 18.2 |
| Cc1nn(CC(C)C)c(N(C)C)c1CNCCCNS(C)(=O)=O | 42.1 |
| COc1ccccc1CC(C)CC(=O)N(C)Cc1cc(C)on1 (centres undefined) | 14.7 |
| O=C(c1ccco1)N1CCCC(c2cc(C(F)(F)F)n3ncnc3n2)C1 (centres undefined) | 60.4 |
| Cc1nc(NCc2noc(C3CCCO3)n2)c2ccsc2n1 (centres undefined) | 73.2 |
| CC(C)Nc1nc2c(s1)C(=O)CN(C)C2 | 35.2 |
| Cc1cnn(CC2CCCN2Cc2nnc(-c3ccccc3)o2)c1 (centres undefined) | 40.9 |
| COC(C)C(=O)NS(=O)(=O)c1ccc(F)c(C(F)(F)F)c1 (centres undefined) | 19.5 |
| COc1ccc(C(=O)N2CC(=O)N(Cc3cccs3)CC(O)C2)cc1 (centres undefined) | 27.5 |
| Cn1nccc1CN1CCCC(COc2ccccc2F)C1 (centres undefined) | 17.4 |
| COCCN1CCC(CNC(=O)C2(c3ccccc3)CCC2)C1 (centres undefined) | 45.7 |
| Cc1noc(C)c1CN1CCC(c2nc3cc(Cl)ccc3o2)CC1 | 72.3 |
| Cc1ccc(CN2CCc3ncnc(OC(C)C)c3CC2)s1 | -34.6 |

| Structure (SMILES) | INHIBITION [%] |
| --- | --- |
| NCc1cnn(-c2ccccc2C(=O)NCc2ccncc2)c1 | 17.1 |
| COCCN(C)C[C@@H]1CN(c2nc(C)cc(C)n2)C[C@@H]1CO | 32.2 |
| O=C(c1cnn[nH]1)N1CCCC1c1nc2cc(F)ccc2[nH]1 (centres undefined) | 11.8 |
| CCOC(=O)c1c(NC(=O)CN2CCN(C(C)=O)CC2)sc2c1CCC2 | 14.2 |
| Cc1occc1C(=O)N1CCC2(CCN(Cc3nccs3)C2)CC1 | 1.81 |
| Cc1cnn(CCNCc2ccc(OCC(N)=O)cc2)c1 | -41.1 |
| Cc1nccn1CCCN1CCCC(c2nccn2CC2CCC2)C1 (centres undefined) | 41.8 |
| Cc1cccc(CNc2ccc(C(=O)N3CCC(CO)CC3)cc2)c1 | 38.3 |
| CCC(=O)Nc1ccc2c(ccn2CC(=O)N(CC)CC)c1 | 8.4 |
| CN(Cc1ccccc1Br)C(=O)Cn1nc(-c2ccc(F)cc2)oc1=O | 26.8 |
| CCc1[nH]c2c(CNc3cncc(C(=O)N(C)C)n3)cc(F)cc2c1C | 47.2 |
| CSc1ccc(-c2cc(CN)nc3ccnn23)cc1 | 13 |
| COCC(=O)N1CC[C@@H](N2CCN(C)CC2)[C@@H]1Cc1ccccc1 | 41.6 |
| CN(C)c1ncccc1CNS(=O)(=O)c1ccccc1Cl | -4.16 |
| CCN1CCN(C2CCN(Cc3ncc(C(C)(C)C)o3)CC2)C1=O | 42 |
| c1ccc(O[C@H]2CO[C@@]3(CCCN(Cc4nccs4)C3)C2)nc1 | 49.7 |
| COc1cccc(CC(=O)N2CCC(Cc3nnc(SC)n3C)CC2)c1 | 31.3 |
| COC[C@H]1CCC[C@]12CN(S(=O)(=O)c1cccs1)CCO2 | -0.554 |
| CC(C)NC(=O)N1Cc2nccn2CC(CN2CCCC2)C1 (centres undefined) | 73 |
| Cc1nc(CN2CCCN(CCOc3cccc(C#N)c3)CC2)no1 | 20.1 |
| Cc1cc(NC(=O)NCc2ccc(S(=O)(=O)N3CCCC3)s2)no1 | 68 |
| CN(Cc1nc2ccccc2c(=O)[nH]1)C[C@@H]1CCCN2CCCC[C@H]12 | 42.6 |
| Cc1cc(C)n(CC(=O)N2CCCC(c3cc4cccnc4[nH]3)C2)n1 (centres undefined) | 30.4 |
| Cc1nn(C)c2c(=O)n(C)c(NCC3CCCO3)nc12 (centres undefined) | 49.1 |
| CN1CCN(C(=O)c2ccc3c(c2)[nH]c(=O)n3C2CCCC2)CC1 | 58.2 |
| Cn1cc(CN2CCc3ccc(=O)n(CC4CC4)c3CC2)cn1 | 89.1 |

| Structure (SMILES) | INHIBITION [%] |
| --- | --- |
| Cn1cccc1C(=O)N1CCCCC1c1[nH]ncc1S(C)(=O)=O (centres undefined) | 4.08 |
| COc1ccc(C(=O)N(C)Cc2nnc3ccccn23)c(OC)c1OC | -8.11 |
| COCC(=O)N1CCC2(CC1)COCCN2Cc1ccc(F)cc1 | 26.4 |
| COc1ncccc1CNC(=O)N(Cc1ccc(F)cc1F)C1CC1 | 48.2 |
| O=C(O)c1ccc(CC2CCN(S(=O)(=O)N3CCOCC3)C2)cc1 (centres undefined) | 32.5 |
| O=S1(=O)CCN2C(=N1)Oc1ccc(S(=O)(=O)N3CCCC3)cc12 | 86.6 |
| CCCN(C)CCC(=O)N1CCCC1Cn1cccn1 (centres undefined) | -15.5 |
| O=C(c1cc(Cl)c[nH]c1=O)N1C[C@H]2CC[C@@H](C1)N(Cc1ccccc1)C2 | -28.7 |
| Cc1nc2c(c(NCCc3nc(C)c(Cl)s3)n1)CCNCC2 | 18.5 |
| NC(=O)c1ccc(N2CCCCC2)c(NC(=O)c2ccc(F)cc2F)c1 | 89.1 |
| COc1c(C2CCCN2Cc2csc(C(C)C)n2)c(C)nn1C (centres undefined) | 20.1 |
| CC(C)N1CCc2ncn(C)c2C1C(=O)NCCN1CCCC1 (centres undefined) | 67.4 |
| O=C([C@H]1CN(Cc2ccc(F)cc2)C[C@H]2OCC[C@@H]12)N1CCCO1 | 24.9 |
| COCc1nc(CN2C(=O)OC[C@@H]2C(C)C)no1 | 27.6 |
| CC(=O)N1CC=C(n2c(=O)[nH]c3ccccc32)CC1 | 21.4 |
| COCCN1CC[C@H]2CN(c3cc(OC)ncn3)C[C@@H]2C1=O | 54.1 |
| CCOc1ccc(C(=O)N2Cc3cnc(CC)nc3C2)o1 | -6.83 |
| Cc1cc(C(=O)NCc2ccc(F)cc2)nc(C2CCCN2C)n1 (centres undefined) | -3.31 |
| Cc1cc(C)n(NC(=O)c2ccccc2C)c(=O)c1 | -46.4 |
| O=C1COC2(CCN(C(=O)c3ccco3)CC2)CN1Cc1cccnc1 | 43.2 |
| CCc1cc(NC2CCS(=O)(=O)CC2)nc(N2CCCCC2)n1 | 23.3 |
| O=C1N(Cc2ccc(F)c(F)c2)CCCC1(O)CNCc1cccnc1 (centres undefined) | 60.9 |
| O=C(CN1CCCS1(=O)=O)Nc1ccc(OC2CCCC2)cc1 | -5.94 |
| CC(C)(CNC(=O)c1ccco1)CNC(=O)c1ccco1 | -18.9 |
| Cn1cc(CN2C[C@@H]3COC[C@]3(CNC(=O)c3ccco3)C2)cn1 | 52 |
| OCC1N(Cc2ccc(F)cc2)C2CCC1(O)CC2 (centres undefined) | 39.6 |
